# The full ranking holds about 33,000 sequences; the median of “normalized occupancy” is about 0.075, and the highest 2% start at about 0.095. This excerpt belongs to a sample that is enriched for the highest values.
# Biological target: MaxL homodimer (Homo sapiens, UniProt P61244 1-160)
# Assay: universal protein-binding microarray (PBM); PBS-based mixture, 10 nM His-tagged protein dimer, 2% milk, 200 ng/uL BSA, 50 ng/uL salmon testes DNA, 0.02% TX-100; detection with Alexa 488 anti-His antibody;; high values mean tight binding
# Conditions: protein: recombinant; tags: C-terminal His-tag (pET21a); chain copies: 2; dsDNA, one strand shown
# In short: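 A His-tagged protein dimer at 10 nM was incubated on Agilent 4 x 44 K arrays of the 'all 10-mer' universal design, then labelled with 10 ng/μL fluorophore-conjugated anti-His antibody and scanned on a GenePix 4400A. A fluorescence intensity was assigned to each 8-mer. Binding occupancy is each such intensity normalised to that of the highest-ranked one.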
# Sequence of MaxL homodimer (P61244 whole entry): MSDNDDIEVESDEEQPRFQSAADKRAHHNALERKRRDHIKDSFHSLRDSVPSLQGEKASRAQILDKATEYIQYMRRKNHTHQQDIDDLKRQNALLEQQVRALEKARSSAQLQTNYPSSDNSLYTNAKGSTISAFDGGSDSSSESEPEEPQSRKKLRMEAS
row,Sequence,binding signal
1,AAGCATAA,0.0767 normalized occupancy
2,TCACCTGA,0.0809 normalized occupancy
3,GCGTACAA,0.0756 normalized occupancy
4,CTCATGCA,0.0963 normalized occupancy
5,CAACATGC,0.094 normalized occupancy
6,CCATGGAC,0.0837 normalized occupancy
7,AAGTGACC,0.0751 normalized occupancy
8,ACGTGTCG,0.106 normalized occupancy
9,CGCGCACG,0.0959 normalized occupancy
10,AGCGTGCG,0.109 normalized occupancy
11,CGCCCCCC,0.0791 normalized occupancy
12,CATGCGGA,0.126 normalized occupancy
13,ATGTGAGG,0.0857 normalized occupancy
14,GATGGACA,0.0742 normalized occupancy
15,CGCATCAG,0.0761 normalized occupancy
16,GTGCACTA,0.0769 normalized occupancy
17,CAGTAATA,0.0775 normalized occupancy
18,ATCATATA,0.0893 normalized occupancy
19,ATCATATG,0.0972 normalized occupancy
20,CATGTGAA,0.127 normalized occupancy
21,ACCAAGCA,0.081 normalized occupancy
22,CACACATA,0.0896 normalized occupancy
23,AGTGTGAC,0.089 normalized occupancy
24,GGGTGCAA,0.0755 normalized occupancy
25,ACGTGTCT,0.0997 normalized occupancy

row,Sequence,binding signal
1,TGAGTTAA,0.078 normalized occupancy
2,AGCATTTC,0.0792 normalized occupancy
3,ACGTGTTC,0.104 normalized occupancy
4,ACCTTTAA,0.0744 normalized occupancy
5,ATAACGTC,0.0773 normalized occupancy
6,ATGTGAGC,0.0803 normalized occupancy
7,AGTGTTAC,0.0737 normalized occupancy
8,ACCGTGCG,0.0828 normalized occupancy
9,ATGTACAA,0.0815 normalized occupancy
10,CATGCGGG,0.121 normalized occupancy
11,CCCATGTC,0.0854 normalized occupancy
12,ATCATGCA,0.0894 normalized occupancy
13,CCCCAAAA,0.0734 normalized occupancy
14,AAGAGGAA,0.0726 normalized occupancy
15,AACACGTA,0.083 normalized occupancy
16,ACACTCTG,0.0741 normalized occupancy
17,ACACGTGG,0.852 normalized occupancy
18,ATACGTGA,0.081 normalized occupancy
19,AAGCATGT,0.0997 normalized occupancy
20,GCATGGTA,0.106 normalized occupancy
21,AACGATGA,0.0771 normalized occupancy
22,GCTGACGA,0.072 normalized occupancy
23,ATGCGCGA,0.0781 normalized occupancy
24,TCCATGCA,0.0861 normalized occupancy
25,AGCTCGTG,0.0836 normalized occupancy

row,Sequence,binding signal
1,GGTCTGTA,0.0752 normalized occupancy
2,CTAGCTCA,0.0759 normalized occupancy
3,AGCCCTTG,0.0731 normalized occupancy
4,AGGGTTGC,0.0731 normalized occupancy
5,AAGTTAGA,0.0733 normalized occupancy
6,AAGGTGTC,0.0775 normalized occupancy
7,ATCGCCAG,0.0753 normalized occupancy
8,ATGACATA,0.0825 normalized occupancy
9,AGTACACA,0.0858 normalized occupancy
10,AGTGCGCC,0.0735 normalized occupancy
11,ACGCGTAA,0.0882 normalized occupancy
12,AACCATGA,0.0836 normalized occupancy
13,GCGTGGCC,0.0977 normalized occupancy
14,TCGTGAGA,0.0809 normalized occupancy
15,CGGGTGGC,0.0775 normalized occupancy
16,CACGTTCG,0.0852 normalized occupancy
17,CGAAATAC,0.0768 normalized occupancy
18,AGTCCCCC,0.0801 normalized occupancy
19,ACGTGTGG,0.104 normalized occupancy
20,ACACACAC,0.0915 normalized occupancy
21,ACTAGTTA,0.0749 normalized occupancy
22,AACACATG,0.138 normalized occupancy
23,ACATGCGT,0.127 normalized occupancy
24,ATACGTTC,0.0794 normalized occupancy
25,CACGTGGG,0.707 normalized occupancy

row,Sequence,binding signal
1,AAGCATAT,0.0839 normalized occupancy
2,GAGAGCAC,0.0743 normalized occupancy
3,CCATGCCC,0.0935 normalized occupancy
4,TTAATGAA,0.0772 normalized occupancy
5,CGCTCTAA,0.0739 normalized occupancy
6,GCATGCAC,0.11 normalized occupancy
7,CCGAGTAG,0.0732 normalized occupancy
8,CACGAGGG,0.134 normalized occupancy
9,CTCATGGA,0.0927 normalized occupancy
10,ACTCGTGA,0.0957 normalized occupancy
11,ACCATAAG,0.0853 normalized occupancy
12,AAAAGGGA,0.0725 normalized occupancy
13,GCCTACAA,0.075 normalized occupancy
14,ATCATGTA,0.0811 normalized occupancy
15,CATATGAC,0.0954 normalized occupancy
16,ACTGAATC,0.0726 normalized occupancy
17,CCCATGCG,0.138 normalized occupancy
18,CTGGACGA,0.0734 normalized occupancy
19,AGCGTGGA,0.106 normalized occupancy
20,ACGGCATA,0.0754 normalized occupancy
21,AACCTAAC,0.0728 normalized occupancy
22,CCCGTGTA,0.0861 normalized occupancy
23,CAACATGA,0.0936 normalized occupancy
24,AACATGCT,0.0905 normalized occupancy
25,AATTACGA,0.0775 normalized occupancy

row,Sequence,binding signal
1,ACATCCTA,0.0822 normalized occupancy
2,GAATGCGC,0.075 normalized occupancy
3,AAAAATGG,0.078 normalized occupancy
4,AGCGTGAC,0.101 normalized occupancy
5,TGTGCACA,0.0902 normalized occupancy
6,GTGGACGA,0.0753 normalized occupancy
7,AGCGTGTC,0.0932 normalized occupancy
8,GAACACGC,0.108 normalized occupancy
9,ACGCACAA,0.0775 normalized occupancy
10,AACCACAT,0.0973 normalized occupancy
11,ATGCATCG,0.0835 normalized occupancy
12,GACGCCTC,0.0726 normalized occupancy
13,ATCACGTG,0.363 normalized occupancy
14,CATGGTAA,0.0939 normalized occupancy
15,ACCCCATA,0.0838 normalized occupancy
16,ATGAGGGC,0.0956 normalized occupancy
17,GCGTGTAA,0.0923 normalized occupancy
18,CCATAGGA,0.0736 normalized occupancy
19,CGCGTGAG,0.109 normalized occupancy
20,CTTCGCTA,0.0727 normalized occupancy
21,AACATGCC,0.089 normalized occupancy
22,AACCAAGT,0.0721 normalized occupancy
23,AGGTCACG,0.082 normalized occupancy
24,CATTTTAC,0.0853 normalized occupancy
25,AACGTTCA,0.0836 normalized occupancy

row,Sequence,binding signal
1,CGTGACCA,0.0992 normalized occupancy
2,AAAGCACT,0.0757 normalized occupancy
3,CATGGGAA,0.0896 normalized occupancy
4,ACTTTACC,0.0744 normalized occupancy
5,CAGCGTGC,0.118 normalized occupancy
6,CCGAGTGC,0.0748 normalized occupancy
7,AAAGTGGT,0.0721 normalized occupancy
8,AAGAGCAC,0.0774 normalized occupancy
9,CCACATGG,0.227 normalized occupancy
10,AGAGCGTG,0.0963 normalized occupancy
11,GTTTGGAA,0.0754 normalized occupancy
12,ACGCGCGT,0.0896 normalized occupancy
13,AACATACG,0.0835 normalized occupancy
14,ACCATGGC,0.0734 normalized occupancy
15,ACACGCTG,0.108 normalized occupancy
16,CATGGCAG,0.0887 normalized occupancy
17,AACGTGTG,0.108 normalized occupancy
18,AACGTGCT,0.115 normalized occupancy
19,AGTGCGCA,0.076 normalized occupancy
20,AGATGTAC,0.0766 normalized occupancy
21,ATCCGTGG,0.078 normalized occupancy
22,AGTGTGCA,0.0821 normalized occupancy
23,TATCTTAA,0.0728 normalized occupancy
24,GACGTGCA,0.0797 normalized occupancy
25,ACTCATAC,0.074 normalized occupancy

row,Sequence,binding signal
1,AAGTGCAT,0.085 normalized occupancy
2,CACGTCCG,0.0797 normalized occupancy
3,ACGGGTGA,0.0801 normalized occupancy
4,AGCATGGA,0.1 normalized occupancy
5,ACACAGAG,0.0759 normalized occupancy
6,ACTAAGTC,0.0734 normalized occupancy
7,CCCCACGA,0.0848 normalized occupancy
8,CCAACCCA,0.0759 normalized occupancy
9,AGGGAGCA,0.0728 normalized occupancy
10,ACATATCC,0.0835 normalized occupancy
11,GAGTTGCC,0.0729 normalized occupancy
12,CACCCGTA,0.0782 normalized occupancy
13,AGTCACAT,0.101 normalized occupancy
14,CTACCCCA,0.0788 normalized occupancy
15,TTCATAAA,0.0768 normalized occupancy
16,ACACGTGT,0.545 normalized occupancy
17,AAACACGC,0.0929 normalized occupancy
18,CCCATGTA,0.0872 normalized occupancy
19,AAACATGT,0.0983 normalized occupancy
20,AACGCAAG,0.073 normalized occupancy
21,CTATGTAC,0.0847 normalized occupancy
22,GTTGCCCA,0.0762 normalized occupancy

# From paper PMC4242493, “Sequence specificity incompletely defines the genome-wide occupancy of Myc”
